According to the supplement of paper PMC10849652:
About 7,900 targets were measured; listed, in parts, are those with a hit and a random draw of the rest. About 0.6% of all pairs of compound and target were hits.

Assays:
Assay in all cases: log2 fold change, soluble protein after heating vs DMSO (PISA); higher = thermal stabilisation; K562 cells, 10 uM, 30 min; active = over 0.2 and 3.5 SD of the protein, either way, in both replicates (recomputed)
[1] = compound: C1=CC=C(C=C1)[C@H](COC2=CC3=C(C=C2)NC(=O)N3)NC(=O)C4=CC=CN(C4=O)CC5=CC(=C(C=C5)F)F
How it was run: (§1)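 K562 cells at 2×10^6 cells/mL were exposed to 10 μM compound for 30 min, then aliquots were heated for 3 min across 48°C-58°C, pooled, and extracted in PBS containing 0.5% NP-40 at 4°C. The supernatant after 21,000xg for 90 min was taken as soluble protein and measured by TMTpro 16plex LC-MS/MS with channel sums equalised. Thermal stability is reported relative to control samples, with values from duplicates. Fold changes are given on a log2 scale.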

[2] = compound: CC1=C(SC2=C1C(=N[C@H](C3=NN=C(N32)C)CC(=O)N)C4=CC=C(C=C4)Cl)C
How it was run: as §1

[3] = compound: CC1=C2C(=CC=C1)N=C(N(C2=O)C3=CC=CC=C3C)CN4C=NC5=C(N=CN=C54)N
How it was run: as §1

[4] = compound: Cc1sc2c(c1C)C(c1ccc(Cl)cc1)=N[C@@H](CC(=O)OC(C)(C)C)c1nnc(C)n1-2
How it was run: as §1

[5] = compound: c1ccc([C@@H]2C[C@H]2NC2CCNCC2)cc1
How it was run: as §1

Measured: log2 fold change

CLPX (UniProt O76031)
UniProt O76031, sequence (O76031 whole entry, looked up): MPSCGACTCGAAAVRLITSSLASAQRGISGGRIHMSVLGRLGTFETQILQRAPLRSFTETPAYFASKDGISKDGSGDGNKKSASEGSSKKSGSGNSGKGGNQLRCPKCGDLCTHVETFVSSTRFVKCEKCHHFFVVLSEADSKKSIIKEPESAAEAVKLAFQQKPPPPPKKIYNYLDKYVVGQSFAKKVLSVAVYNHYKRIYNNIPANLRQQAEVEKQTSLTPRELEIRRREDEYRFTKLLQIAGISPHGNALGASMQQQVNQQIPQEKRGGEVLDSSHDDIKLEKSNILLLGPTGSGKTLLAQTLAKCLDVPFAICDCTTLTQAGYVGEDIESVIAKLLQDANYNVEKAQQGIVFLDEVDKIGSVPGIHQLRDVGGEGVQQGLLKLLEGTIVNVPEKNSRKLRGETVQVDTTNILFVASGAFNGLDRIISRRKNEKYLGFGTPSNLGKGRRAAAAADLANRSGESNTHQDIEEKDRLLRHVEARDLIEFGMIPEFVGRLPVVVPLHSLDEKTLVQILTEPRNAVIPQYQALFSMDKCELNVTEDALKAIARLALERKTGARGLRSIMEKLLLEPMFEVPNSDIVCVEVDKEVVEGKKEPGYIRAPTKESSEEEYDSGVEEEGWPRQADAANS
inactive: [1] 0.011 | [2] -0.02 | [3] 0.013 | [4] -0.035 | [5] 0.048

CSTF3 (UniProt Q12996)
UniProt Q12996, sequence (Q12996 whole entry, looked up): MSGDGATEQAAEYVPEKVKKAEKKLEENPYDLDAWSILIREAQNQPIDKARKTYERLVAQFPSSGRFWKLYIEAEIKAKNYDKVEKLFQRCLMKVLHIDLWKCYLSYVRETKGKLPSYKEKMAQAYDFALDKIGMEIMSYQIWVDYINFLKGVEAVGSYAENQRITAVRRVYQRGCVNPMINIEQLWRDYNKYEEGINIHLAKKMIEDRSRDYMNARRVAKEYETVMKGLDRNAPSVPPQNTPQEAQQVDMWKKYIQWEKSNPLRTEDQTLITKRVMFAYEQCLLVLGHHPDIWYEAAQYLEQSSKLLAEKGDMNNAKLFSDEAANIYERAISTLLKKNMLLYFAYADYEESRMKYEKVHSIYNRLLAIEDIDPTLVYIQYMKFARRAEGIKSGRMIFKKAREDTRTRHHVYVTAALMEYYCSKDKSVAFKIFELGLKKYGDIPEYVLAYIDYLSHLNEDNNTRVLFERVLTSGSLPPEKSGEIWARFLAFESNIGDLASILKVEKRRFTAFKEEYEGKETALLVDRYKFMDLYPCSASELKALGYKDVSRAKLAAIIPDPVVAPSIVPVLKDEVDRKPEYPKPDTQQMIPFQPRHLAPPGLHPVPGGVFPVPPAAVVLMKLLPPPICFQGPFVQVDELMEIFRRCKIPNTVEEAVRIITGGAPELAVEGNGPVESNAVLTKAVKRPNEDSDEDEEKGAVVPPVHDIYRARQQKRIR
inactive: [1] -0.005 | [2] 0.064 | [3] -0.007 | [4] 0.03 | [5] -0.016

COMT (UniProt P21964)
UniProt P21964, sequence (P21964 whole entry, looked up): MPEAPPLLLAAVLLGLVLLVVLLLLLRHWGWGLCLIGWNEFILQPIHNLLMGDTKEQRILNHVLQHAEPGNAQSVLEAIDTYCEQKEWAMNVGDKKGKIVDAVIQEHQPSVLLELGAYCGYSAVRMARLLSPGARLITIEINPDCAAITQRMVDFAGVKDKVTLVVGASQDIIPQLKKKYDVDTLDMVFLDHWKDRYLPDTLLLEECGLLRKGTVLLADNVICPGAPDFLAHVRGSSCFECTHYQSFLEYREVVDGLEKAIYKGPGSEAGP
inactive: [1] 0.024 | [2] 0.142 | [3] 0.09 | [4] -0.028 | [5] -0.038

CES2 isoform 4 (UniProt O00748)
UniProt O00748, sequence (O00748 whole entry, looked up): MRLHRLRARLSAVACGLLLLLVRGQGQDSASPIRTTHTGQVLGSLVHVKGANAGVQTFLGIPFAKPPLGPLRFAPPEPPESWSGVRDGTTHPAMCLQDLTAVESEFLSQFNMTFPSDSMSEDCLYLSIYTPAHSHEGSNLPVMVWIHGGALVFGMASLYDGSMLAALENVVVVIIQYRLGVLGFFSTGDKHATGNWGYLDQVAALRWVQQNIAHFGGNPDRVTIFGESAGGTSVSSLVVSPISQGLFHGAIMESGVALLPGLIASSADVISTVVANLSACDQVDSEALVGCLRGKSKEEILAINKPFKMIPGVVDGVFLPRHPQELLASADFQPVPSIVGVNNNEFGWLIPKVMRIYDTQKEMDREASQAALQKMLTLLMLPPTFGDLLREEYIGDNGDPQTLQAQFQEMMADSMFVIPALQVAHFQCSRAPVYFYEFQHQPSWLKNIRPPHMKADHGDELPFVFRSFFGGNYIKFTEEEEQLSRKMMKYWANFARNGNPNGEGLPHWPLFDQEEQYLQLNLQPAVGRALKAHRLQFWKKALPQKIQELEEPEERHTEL
inactive: [1] 0.041 | [2] -0.069 | [3] 0.061 | [4] 0.118 | [5] -0.141

CALCOCO2 isoform 4 (UniProt Q13137)
UniProt Q13137, sequence (Q13137 whole entry, looked up): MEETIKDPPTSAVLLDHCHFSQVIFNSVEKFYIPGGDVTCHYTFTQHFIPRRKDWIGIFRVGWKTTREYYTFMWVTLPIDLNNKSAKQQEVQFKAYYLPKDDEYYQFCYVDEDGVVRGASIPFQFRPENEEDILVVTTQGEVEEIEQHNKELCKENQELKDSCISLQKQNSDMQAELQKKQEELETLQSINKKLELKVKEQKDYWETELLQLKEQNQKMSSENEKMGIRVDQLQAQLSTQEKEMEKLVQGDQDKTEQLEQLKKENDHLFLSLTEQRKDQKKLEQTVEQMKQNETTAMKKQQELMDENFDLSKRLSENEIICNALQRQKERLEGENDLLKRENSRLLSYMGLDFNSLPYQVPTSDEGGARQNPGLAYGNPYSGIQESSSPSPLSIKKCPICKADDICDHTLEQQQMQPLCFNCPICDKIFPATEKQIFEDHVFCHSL
inactive: [1] -0.036 | [2] -0.002 | [3] -0.04 | [4] 0.049 | [5] 0.026

CHKA (UniProt P35790)
UniProt P35790, sequence (P35790 whole entry, looked up): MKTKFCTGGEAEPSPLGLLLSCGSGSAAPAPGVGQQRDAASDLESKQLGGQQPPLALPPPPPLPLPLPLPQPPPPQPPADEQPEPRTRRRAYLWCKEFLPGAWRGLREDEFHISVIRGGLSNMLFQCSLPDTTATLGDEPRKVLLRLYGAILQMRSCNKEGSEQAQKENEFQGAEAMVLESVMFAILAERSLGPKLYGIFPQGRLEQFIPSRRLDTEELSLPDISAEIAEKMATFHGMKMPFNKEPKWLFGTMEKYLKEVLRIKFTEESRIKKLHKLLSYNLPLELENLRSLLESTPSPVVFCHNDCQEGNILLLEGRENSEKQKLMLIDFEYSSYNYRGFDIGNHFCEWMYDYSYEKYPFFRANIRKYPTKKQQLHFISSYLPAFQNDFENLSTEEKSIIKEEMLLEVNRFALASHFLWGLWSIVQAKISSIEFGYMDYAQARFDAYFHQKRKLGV
inactive: [1] -0.055 | [2] -0.023 | [3] 0.124 | [4] -0.004 | [5] 0.19

C9orf72 (UniProt Q96LT7)
UniProt Q96LT7, sequence (Q96LT7 whole entry, looked up): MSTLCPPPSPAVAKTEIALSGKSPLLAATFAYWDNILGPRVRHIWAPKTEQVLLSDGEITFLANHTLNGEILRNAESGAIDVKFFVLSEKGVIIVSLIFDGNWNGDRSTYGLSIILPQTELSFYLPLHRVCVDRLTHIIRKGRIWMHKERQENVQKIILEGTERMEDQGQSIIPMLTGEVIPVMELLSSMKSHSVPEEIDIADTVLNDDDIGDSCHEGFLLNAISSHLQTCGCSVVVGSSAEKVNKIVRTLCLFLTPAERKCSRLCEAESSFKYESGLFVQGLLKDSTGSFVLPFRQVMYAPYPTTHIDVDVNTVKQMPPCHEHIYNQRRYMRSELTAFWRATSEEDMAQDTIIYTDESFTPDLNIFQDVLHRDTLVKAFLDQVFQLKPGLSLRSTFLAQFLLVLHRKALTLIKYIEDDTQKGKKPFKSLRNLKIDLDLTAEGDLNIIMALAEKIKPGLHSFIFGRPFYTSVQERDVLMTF
inactive: [1] 0.02 | [2] 0.009 | [3] 0.085 | [4] -0.115 | [5] 0.002

CCNH (UniProt P51946)
UniProt P51946, sequence (P51946 whole entry, looked up): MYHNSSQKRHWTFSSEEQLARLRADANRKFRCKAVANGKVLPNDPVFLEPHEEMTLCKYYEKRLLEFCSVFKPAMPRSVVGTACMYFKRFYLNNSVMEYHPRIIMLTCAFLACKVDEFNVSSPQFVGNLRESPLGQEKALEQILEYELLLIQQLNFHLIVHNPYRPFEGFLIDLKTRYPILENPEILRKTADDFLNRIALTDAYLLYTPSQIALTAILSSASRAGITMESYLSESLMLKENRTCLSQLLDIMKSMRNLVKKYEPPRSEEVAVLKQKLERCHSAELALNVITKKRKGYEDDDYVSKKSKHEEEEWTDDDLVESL
inactive: [1] 0.02 | [2] -0.035 | [3] 0.032 | [4] 0.002 | [5] 0.033

CBX5 (UniProt P45973)
UniProt P45973, sequence (P45973 whole entry, looked up): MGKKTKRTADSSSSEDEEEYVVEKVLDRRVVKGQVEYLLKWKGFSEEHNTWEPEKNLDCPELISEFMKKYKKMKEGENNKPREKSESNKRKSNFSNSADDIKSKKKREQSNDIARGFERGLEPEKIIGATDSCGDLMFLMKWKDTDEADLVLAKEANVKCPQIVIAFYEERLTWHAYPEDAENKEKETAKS
inactive: [1] -0.001 | [2] 0.029 | [3] 0.05 | [4] 0.016 | [5] 0.008
